Compound activity as filed in PubChem BioAssay.
Sampled rows, rich in hits. Any-hit rate of the full collection: about 3.9%.
Vc quorum ag = induces V. cholerae light production without autoinducers | V. cholerae BH1578 lux reporter, luminescence, 6 h | activation, % at 18.7 µM | actives 0.16% (n = 350,000) | AID 588436; in the data active means activation mostly above about 9.7%, no sharp cut-off
PrPC surface inh = inhibitors of human cell surface prion protein PrPC | actives 0.43% (n = 370,000) | inhibition, % at 13.8 µM | TR-FRET read-out | P04156; in the data active means inhibition above about 24%; further: 0% = median of the test wells and 100% = reference compound wells
Mtb FBA inh = inhibits M. tuberculosis FBA enzyme. P9WQA3. purified M. tuberculosis FBA, fluorescence read-out. inhibition, % at 1 µM. actives 2.3% (n = 360,000). AID 588726;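 further: 0% = vehicle and 100% = reference inhibitor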
Target sequence (P9WQA3 whole entry, looked up): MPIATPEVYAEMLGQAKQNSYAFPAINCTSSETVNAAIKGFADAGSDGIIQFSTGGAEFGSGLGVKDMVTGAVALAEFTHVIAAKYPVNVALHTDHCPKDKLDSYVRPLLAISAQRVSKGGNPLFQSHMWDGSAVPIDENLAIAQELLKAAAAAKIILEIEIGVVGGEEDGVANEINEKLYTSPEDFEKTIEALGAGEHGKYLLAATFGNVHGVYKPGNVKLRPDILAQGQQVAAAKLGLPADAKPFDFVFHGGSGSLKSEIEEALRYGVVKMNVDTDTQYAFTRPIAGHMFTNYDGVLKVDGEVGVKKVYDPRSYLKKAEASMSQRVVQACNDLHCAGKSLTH
GDH-TPI counter-1 = inhibits GDH-TPI coupling enzymes, artifact for Mtb FBA screen; GDH-TPI coupled enzyme counterscreen, NADH absorbance; inhibition, % at 4.8 µM; actives 1.2% (n = 360,000); in the data active means inhibition above about 30%;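 further: 0% = DMSO wells and 100% = wells lacking the enzyme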
SARS 3CLpro inh = SARS-CoV 3CLpro protease inhibition | inhibition, % at 6 µM | AID 1706 | actives 0.14% (n = 290,000) | recombinant SARS-CoV 3CLpro, quenched FRET peptide cleavage; in the data active means inhibition above about 12%
Mtb FBA inh conf = Mtb FBA inhibition, confirmed; shares compounds with Mtb FBA inh; purified M. tuberculosis FBA, fluorescence read-out; inhibition, % at 1 µM; actives 78% (n = 5,600); AID 651616;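 further: 0% = vehicle wells and 100% = reference inhibitor wells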
GDH-TPI counter-2 = GDH-TPI inhibition counter-screen for FBA inhibitors; shares compounds with Mtb FBA inh; GDH-TPI coupled enzyme counterscreen, fluorescence; inhibition, % at 1 µM; actives 81% (n = 5,600); AID 652141; in the data active means inhibition above about 10%
* hit, by the source's call; i = inactive; / = no result given; + = active, no number. Unless noted, no stated cut-off is given here; in the data, active means inhibition above about 27%; inactive means the rest.

SMILES	Vc quorum ag	PrPC surface inh	Mtb FBA inh	GDH-TPI counter-1	SARS 3CLpro inh	Mtb FBA inh conf	GDH-TPI counter-2
Cc1cccc2cc(C#N)c(NCCNC(=O)COc3ccccc3)nc12	0	-2	40*	2	4	102*	89*
O=c1[nH]c(N2CCOCC2)cc2ccccc12	i	2	45*	0	/	144*	100*
Cc1cccn2c(NCc3ccc4c(c3)OCO4)c(-c3ccc(O)cc3)nc12	0	-2	53*	3	3	182*	112*
O=C(Nc1ccn(Cc2c(F)c(F)cc(F)c2F)n1)c1ccc(COc2ccccc2Cl)cc1	i	/	-3	4	11	/	/
CC(C)NC(=O)C1(C)Cc2c(-c3ccc(N(C)C)cc3)ccnc2O1 (stereo unspecified)	-1	-11	38*	12	/	+	+
O=C(CN1CCN(C(=O)N2CCOCC2)CC1)Nc1cc(Cl)ccc1Cl	0	-7	1	0	3	/	/
Brc1ccc2c(c1)-c1ccccc1C1=NCCN12	5	10	1	14	/	/	/
O=C(NNc1cc(Br)c(O)c(Br)c1)c1ccccc1	0	-4	-7	9	1	/	/
CC(=O)N1CCc2cc(S(=O)(=O)NCCC(=O)N3CCN(c4ccccn4)CC3)ccc21	0	4	54*	8	2	67*	49*
COc1cc(C2Nc3ccccc3C(=O)N2c2ccccc2OC)ccc1O (stereo unspecified)	-5	-5	13	1	4	/	/
CCOC(=O)N1CCN(S(=O)(=O)c2c(C)nc3sccn3c2=O)CC1	0	-3	0	17	-1	/	/
C/C(=N/NC(=O)c1sc(NS(=O)(=O)c2ccc(C)cc2)nc1C)c1sc(N)nc1C	i	2	66*	17	0	172*	140*
COc1ccc(CN2C(=O)[C@]3(NCCc4c3[nH]c3ccc(OC)cc43)c3cc(Br)ccc32)cc1	/	3	/	/	/	/	/
COCC(C)NC(=O)c1ccc2nc(-c3ccccc3)c(-c3ccccc3)nc2c1 (stereo unspecified)	1	-16	42*	18	9	52*	49*
CCCCN(CC)CCCNC(=O)c1cc2c(=O)[nH]c3ccccc3c2s1	i	-7	72*	26	-7	170*	153*
COc1cccc(-c2ccc(C#N)c(=O)[nH]2)c1	0	-5	111*	19	-1	+	+
Cc1ccc(-n2nc3ccc(N)cc3n2)c(C)c1	-1	0	100*	20	5	+	+
CC(C)(C)c1ccc(-c2cn(C[C@H](Cc3ccccc3)n3c(=O)c4ccccc4n3Cc3ccno3)nn2)cc1	/	2	/	/	/	/	/
N#Cc1nc(-c2ccc(F)cc2)oc1NCCCn1ccnc1	/	/	/	/	-3	/	/
COC(=O)C1=C(C)NC(=O)NC1c1ccc(N2CCC(c3ccccc3)=N2)cc1 (stereo unspecified)	0	-6	78*	11	4	109*	78*
O=C(O)C[C@H]1c2ccc(C(F)(F)F)cc2S(=O)(=O)N1Cc1ccccc1	i	1	3	-1	/	/	/
CN(C)c1ccc(C(=O)c2ccc(O)cc2O)cc1	0	-10	-2	19	-1	/	/
C=CCN1[C@H](C)COc2cc(N3CCCC3)ccc2S1(=O)=O	/	-5	/	/	/	/	/
CCOC(=O)c1cc2c(=O)n3cccc(C)c3nc2n(Cc2ccco2)c1=NC(=O)c1cccnc1	1	-19	106*	20	-4	31*	35*
COc1ccc2cc(OC)c(C(=O)N3CCOCC3)cc2c1	0	-9	36*	-8	1	-2	-4
CCOc1cc(-c2cc(-c3ccc(N)cc3)nc(N)c2C#N)ccc1O	3	-10	29*	29	1	52*	45*
COc1ccc(-n2nc3ccc(NS(C)(=O)=O)cc3n2)cc1Cl	0	-1	92*	11	5	36*	22*
CN1CCN(CCCNC(=O)c2cn(C3CCCCC3)c(=O)c3c2c2ccccc2n3C)CC1	-1	3	31*	11	1	37*	41*
O=C(Nc1ccc(Cl)cc1)C1CCCN1S(=O)(=O)c1cccc2cccnc12 (stereo unspecified)	/	22	/	/	/	/	/
CCOC(=O)N1CCN(C(=O)C2COc3ccccc3O2)CC1 (stereo unspecified)	i	-3	-3	6	0	/	/
